# Test results: PubChem BioAssay (EPA / NIEHS)
# The source made the active and inactive calls. Rule for the calls: active = hit-call score of the fitted dose curve at least 0.9, where 1 is the maximum; inactive = score below 0.9.
# Read-out: Insulin-like growth factor-binding protein 1 (IGFBP1), IGFBP1 (gene 3484)
# Assay: LTEA_HepaRG_IGFBP1: Life Technologies and Expression Analysis (LTEA) Assay for Insulin-like growth factor-binding protein 1 (IGFBP1) using HepaRG (AID 2283508)
# Settings: mRNA level, 48 h; actives raise or lower the signal
# Protocol: LTEA_HepaRG is a cell based, multiplexed-readout assay that uses HepaRG, a human liver cell line, with measurements taken at 48 hours after chemical dosing on a 96-well plate.LTEA_HepaRG_IGFBP1 is one of 102 assay component(s) measured in the LTEA HepaRG cell culture assay. It is a marker of Cell proliferation, survival, death.Data from the assay component LTEA_HepaRG_IGFBP1 was analyzed into 1 endpoint. This assay endpoint, LTEA_HepaRG_IGFBP1, was analyzed with bidirectional fitting relative to DMSO as the negative control and baseline of activity. Using a type of inducible reporter, measures of mRNA induction for gain or loss-of-signal activity can be used to understand regulation of transcription factor activity. To generalize the intended target to other relatable targets, this assay endpoint is annotated to the transporter intended target family, where the subfamily is hormone carrier protein.
# A total of 1060 chemcials from the ToxCast library were tested in eight-point concentration-response experiments. Cell culture and cytotoxicity assays were conducted at Thermo Fisher Scientific's Custom Services facility (Madison, WI). A single lot of human HepaRG cells (Thermo Fisher Scientific, Frederick, MD) was used for the cell culture experiments. 96-well format collagen type I coated plates of human HepaRG cells were prepared using established methods. Briefly, cryopreserved HepaRG cells were thawed, plated at a density of approximately 100,000 cells/well in HepaRG Thaw, Plate, and General Purpose media (HPRG770, Thermo Fisher Scientific), and incubated for 48 hours. 0.5% DMSO was selected as vehicle control to balance the requisite need of DMSO in HepaRG cultures to maintain differentiation (for example, baseline metabolism, proportions of hepatocytes vs. cholangiocytes), while enabling further hepatic receptor pathway activation (for example, PXR and CAR) in response to chemical exposure. 48 hours after plating, the culture medium was replaced with HepaRG Serum-Free Incudtion Media. Cells were exposed to each test chemical in duplicate and maintained in CO2 incubators for another 48 hours. Chemical plates were thawed to room temperature and 200x concentrations of treatment groups were prepared. 8-point conentration-reponse curves were made with the highest exposure at 100 uM, followed by half-log dilutions, all in 0.5% DMSO. Each test plate contained variouse controls, induction positive controls (1mM phenobarbital), cytotoxicity positive controls ([…] aflatoxin B1), vehicle controls (0.5% DMSO), and total lysis controls (0.5% DMSO). Cell morphology images were taken using an Essen IncuCyte FLR automated microscope, with six 96-well plates imaged in about 24 minutes. Images were captured and exported and JPEG files. Spent culture media was transfered to black-well plates for the LDH assay, and remaining media was sorted at -80 C for later use. Cells were treated with RLT buffer and frozen until shipped for gene expression analysis. Total RNA was isolated from the cell suspension in 75 uL of Buffer RLT (Qiagen, Germantown, MD 20874) by Quintiles/Expression Analysis (Durham, NC) using a custom isolation procedure. Total RNA from each plate well was transferred to a preamplification plate. Fluidigm's 96.96 Dynamic ArrayTM (Fluidigm, Amsterdam, the Netherlands) technology was used for gene expression analyses by quantitative reverse transcription polymerase chain reaction (qRT-PCR, performed by Quintiles/Expression Analysis, Durham, NC)89. Standard TaqManTM Assays (Applied Biosystems/ThermoFisher Scientific, Foster City, CA) were used to assess the expression of 93 genes selected based on their selectivity and sensitivity to important hepatic receptors known to be modulated by environmental chemicals; importance in human hepatocyte functionality; and hepatotoxicity. […]
SMILES,outcome,AC50
Cc1cc(C)cc(C)c1,inactive,–
COc1ccccc1N,inactive,–
CN(C)C(=S)S,inactive,–
N#Cc1cccnc1,inactive,–
O=C(N[C@H]1CN2CCC1CC2)c1ccc2c(c1)OCCO2,inactive,–
Oc1c(Cl)cc(Cl)cc1Cl,inactive,–
CC(C)O.CC(C)O.OCCN(CCO)CCO.OCCN(CCO)CCO.[Ti],inactive,–
O=C(O)C1(c2ccc3c(c2)OC[C@H](Cc2ccc(-c4ccccc4)cc2)[C@H]3O)CCCC1,–,50 µM (active)
Clc1cccc(Cl)c1,inactive,–
Clc1cccc(Cl)c1Cl,inactive,–
CC(C)(C)c1ccccc1O,inactive,–
OCCN(CCO)CCO,inactive,–
CCCCCCCCCCCCc1cccc(S(=O)(=O)O)c1,inactive,–
Oc1cc(Cl)c(Cl)cc1Cl,inactive,–
